Bioassay records: PubChem BioAssay, several laboratories
M18AAP inhibitor = PfM18AAP enzyme inhibition; inhibition, % at 7.35 µM; recombinant PfM18AAP, H-Glu-NHMec fluorogenic cleavage; AID 1822; 290,000 tested, 1.2% active;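 active = inhibition above the campaign mean inhibition over all tested compounds plus 3 SD, cut at about 28% in these data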;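 also: 0% = plate median of test compound wells and 100% = 2 mM ZnCl2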
PABP FP inh = blocks human PABP binding to poly(A) RNA. P11940. fluorescence polarization. AID 2014. 290,000 tested, 1% active. inhibition, % at 35 µM;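 also: calls also rest on retests at 20 µM and on dose response follow-up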
Target sequence (P11940 whole entry, looked up): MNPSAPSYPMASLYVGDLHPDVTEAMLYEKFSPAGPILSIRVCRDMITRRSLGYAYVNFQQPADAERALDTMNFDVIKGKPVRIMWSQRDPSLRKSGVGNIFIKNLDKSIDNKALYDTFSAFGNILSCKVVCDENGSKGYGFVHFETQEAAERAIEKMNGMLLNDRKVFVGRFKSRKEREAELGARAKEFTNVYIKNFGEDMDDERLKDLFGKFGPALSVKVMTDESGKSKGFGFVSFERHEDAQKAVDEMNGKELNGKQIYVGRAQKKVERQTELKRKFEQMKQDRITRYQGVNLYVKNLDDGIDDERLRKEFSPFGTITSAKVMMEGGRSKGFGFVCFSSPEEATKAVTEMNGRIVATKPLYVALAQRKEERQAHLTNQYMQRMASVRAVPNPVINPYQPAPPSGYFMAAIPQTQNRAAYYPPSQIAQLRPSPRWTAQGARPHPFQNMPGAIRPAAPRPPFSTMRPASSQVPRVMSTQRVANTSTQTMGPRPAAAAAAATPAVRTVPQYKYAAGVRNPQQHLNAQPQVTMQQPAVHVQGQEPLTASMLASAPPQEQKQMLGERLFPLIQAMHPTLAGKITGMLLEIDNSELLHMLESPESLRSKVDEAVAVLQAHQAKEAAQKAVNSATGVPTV
MLLE-PAM2 inh = inhibitors of microRNA-mediated deadenylation, human PABP1 MLLE binding; inhibition, % at 20 µM; GST-MLLE / FITC-PAM2 fluorescence polarization; 360,000 tested, 0.36% active; P11940; in the data active = inhibition above about 35%, passing the limit was not always enough;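 also: plate controls were DMSO wells with GST-MLLE for no effect and wells lacking GST-MLLE protein for full effect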
eIF4H inh = inhibitors of RNA binding by human eIF4H; inhibition, % at 35 µM; eIF4H fluorescence polarization binding assay; 290,000 tested, 0.94% active; Q15056;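 also: calls also rest on retests at 20 µM and on dose response follow-up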
eIF4E 4G PPI = blocks eIF4E binding to eIF4G | P63073+Q04637 | TR-FRET eIF4E-eIF4GI(517-606) binding, 2 h | inhibition, % at 21.7 µM | 220,000 tested, 0.37% active | AID 782;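 active = inhibition above about 30%, limit read from the data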;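 also: 0% = full FRET control wells and 100% = background wells lacking eIF4GI fragment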
PERK inh = blocks human PERK kinase | 220,000 tested, 0.17% active | CHO PERK-DD fusion, SEAP luminescence translation reporter | Q9NZJ5 | inhibition, % at 5.6 µM;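 active = inhibition above the mean inhibition of all tested compounds plus 3 SD, set separately per screening campaign, cut at about 2.9% in these data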;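 also: PERK kinase domain activated by AP20187 dimerizer at 100 nM; 0% = DMSO with dimerizer and 100% = rapamycin at 8.4 µM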
* = called active by the depositor; i = inactive; ? = inconclusive; · = no result given; + = active, no number; [ ] = remark or other dose. Hits are enriched below; roughly 2.4% of the tested compounds scored in any of these assays. Unless noted, no rule for the calls is given here.

SMILES	M18AAP inhibitor	PABP FP inh	MLLE-PAM2 inh	eIF4H inh	eIF4E 4G PPI	PERK inh
CN(C)CCOC(=O)c1ccc2[nH]c3c(c2c1)CSCC3	-11.9	27.6	19.8	32.6	5.6	-0.4
O=C(NC(=S)NNC(=O)c1ccccc1F)c1cccnc1	28.9*	-6.5	7.5	7.4	-6.6	1.6
CC(C)OCCCNc1ncnc2c1nc1n2CCCC1	0.0	81.4*	3.5	93.5*	·	·
CCn1c(=NC(=O)C2COc3ccccc3O2)sc2c(C)ccc(OC)c21 (stereo unspecified)	-2.2	13.7	2.8	6.6	90.0*	1.6
CC12CCC(=O)N1C(C(=O)OCC(=O)Nc1sccc1C#N)CS2 (stereo unspecified)	2.8	98.6*	15.3	63.5*	-0.9	0.7
O=C(C1COc2ccccc2O1)N1CCc2ccccc21 (stereo unspecified)	2.1	16.1	-6.4	78.6*	9.4	0.8
CC1=CC2=NC(=O)/C(=C\c3cc(C)n(-c4cccc(Cl)c4)c3C)C(=N)N2O1	1.1	13.5	-4.2	12.8	0.3	0.0
O=C(O)CC12CC3CC(C1)CC(n1ncc(NCc4ccc5c(c4)OCO5)c(Cl)c1=O)(C3)C2	10.2	-5.8	·	24.7	0.7	0.2
CCC(C)N1C(=O)N(c2cccc(Cl)c2)C(C)(O)CC1(C)C (stereo unspecified)	-1.8	-3.0	2.6	-4.8	·	·
CCN(CC)c1ccc(NC2=C(Cl)C(=O)c3ccccc3C2=O)cc1	-8.6	-4.6	44.8*	-4.0	19.4	0.1
CC(=O)c1c(N2CCN(Cc3ccccc3)CC2)nc(=S)n(-c2ccccc2)c1C	-10.0	+	-7.7	53.7*	0.1	-0.5
COc1ccc(Cl)cc1CN1CCN(c2nc(C)cc(C)c2C#N)CC1	-6.2	73.2*	2.0	45.9*	-8.6	-0.5
CN(C(=O)CSc1nnc(-c2cccnc2)n1-c1ccccc1F)C1CCS(=O)(=O)C1 (stereo unspecified)	-3.6	59.1*	-22.5	39.2*	1.5	1.1
O=C(O)c1cccc(NS(=O)(=O)c2ccc3c(c2)OCCCO3)c1	-5.3	31.8	-0.3	-2.1	-1.0	1.3
Cc1c(C(=O)N/N=C/c2cccnc2)sc(=S)n1C	6.0	-6.6	25.1	-4.4	-2.7	0.8
COc1ccc(CN=C2NC(=O)CC(C(=O)Nc3ccc(F)cc3)S2)cc1 (stereo unspecified)	-2.2	2.1	0.3	5.6	35.8*	0.5
COCCNC(=O)C[C@@H]1C[C@H]2c3cc(NC(=O)Nc4ccc(F)cc4)ccc3O[C@H]2[C@H](CO)O1	·	·	0.6	·	·	·
Cc1cc(NS(=O)(=O)c2ccc(NC(=O)Nc3cccc(C(F)(F)F)c3)cc2)no1	-5.5	5.7	-8.7	-5.6	·	·
O=C(Nc1ccccc1Cl)NC1(C(=O)NCC2CCCO2)CCCCC1 (stereo unspecified)	3.5	4.3	3.0	5.7	·	·
Nc1ccc2c(O)cc(S(=O)(=O)O)cc2c1	·	·	48.6*	·	·	·
O=C(NC1CCCCC1)c1ccc2c(c1)OCCO2	-6.3	2.5	7.3	-11.5	·	·
Cc1ccc(C(=O)Nn2cnnc2)cc1	28.9*	5.7	-5.4	7.6	·	·
CC1(OC(=O)C2CCCC2)C(=O)C=C2C=C(c3ccsc3)N(Cc3ccco3)C=C2C1=O (stereo unspecified)	·	69.4*	7.0	93.5*	-1.0	·
O=C1c2ccccc2-c2onc3ccc(N4CCCC4)c1c23	4.9	-1.6	i	?	34.1*	-0.2
Cc1ccc(NC(=O)C2=C(O)c3sccc3N(C)S2(=O)=O)cc1	-6.9	2.1	-5.6	-13.7	12.0	0.3
SMILES	M18AAP inhibitor	PABP FP inh	MLLE-PAM2 inh	eIF4H inh	eIF4E 4G PPI	PERK inh
O=S(=O)(c1ccc2ccccc2c1)N1CCOCC1	-17.1	4.3	4.3	-3.7	·	·
CCCNc1nc(NCC)nc(OC)n1	4.2	-3.4	3.4	-10.2	9.0	0.7
S=c1nc(-c2ccccc2)n(-c2ccccc2)[nH]1	29.5*	0.6	-1.7	-9.4	·	·
Cc1cccc(-n2nnnc2SCC(=O)c2cc(C)n(CC3CCCO3)c2C)c1 (stereo unspecified)	0.9	55.0*	-97.9	52.6*	-22.4	-0.4
c1ccc2c(c1)nc1n2CC2CON(C3CCCCC3)C12 (stereo unspecified)	·	-0.8	1.7	-0.4	-1.0	·
Cc1nc(Cl)cc(N/N=C/c2ccc(O)cc2)n1	3.7	2.8	1.2	-5.7	·	·
Cc1nc(NS(=O)(=O)c2ccccc2)sc1NC(=O)OC(C)C	10.6	-3.3	38.6*	-3.0	·	0.8
O=C(Cn1nc(C(=O)O)c2ccccc2c1=O)Nc1cc(S(=O)(=O)N2CCCCC2)ccc1Cl	·	·	-16.7	·	·	·
CCOC(=O)C1(N(CC)CC)Sc2cc(C)ccc2NC1=O (stereo unspecified)	-3.0	-5.3	5.1	3.8	0.9	0.3
CCN1CCC(=NNC(=O)c2ccco2)CC1	-2.4	1.3	-8.2	7.7	8.2	0.6
Cc1ccccc1-n1c(SCC(=O)c2cc(C)n(C)c2C)nnc1-c1cccnc1	7.1	23.0	-19.2	15.5	3.0	-1.3
COc1cnc(-c2ccccn2)nc1N(C)c1ccccc1	4.1	-29.4	2.0	-0.4	·	·
NS(=O)(=O)c1cccc(C(=O)NC2CCSc3ccccc32)c1 (stereo unspecified)	-3.1	-6.3	4.8	-8.5	·	·
CCOC(=O)c1sc2nc3c(SCC(=O)O)cc(C(=O)c4ccccc4O)cn3c(=O)c2c1C	-7.6	-2.0	-14.1	61.0	22.8	0.0
O=C(NNc1ccc([N+](=O)[O-])cc1)C1C2CCCCC21 (stereo unspecified)	58.9*	2.9	-0.9	-6.7	-2.5	1.3
Oc1cc(-n2cccn2)c(O)cc1-n1cccn1	84.8*	13.6	47.0*	-7.2	8.1	0.3
CC(C(=O)Nc1ccc(F)c(F)c1F)N(C)Cc1cccs1 (stereo unspecified)	7.9	-1.5	-7.3	2.5	·	·
Cc1ccccc1Cn1c(C)cc(C)c(C#N)c1=O	1.0	92.6*	-2.6	+	2.4	0.6
CC(NC(=O)c1ccccc1SCC(=O)N1CCCC1)c1ccc(F)cc1 (stereo unspecified)	0.8	4.8	2.9	6.3	·	·
COc1ccc(Cn2c(C)c(C)c(C#N)c2NC(=O)Nc2ccc(Cl)cc2)cc1	8.4	-13.1	-25.4	4.3	3.4	0.3
CCCC(C)NC(=O)c1c2c(nc3ccccc13)CCC2 (stereo unspecified)	-3.1	-4.3	-11.6	24.8	16.0	1.2
CCc1cc(C(=O)OC)c(NC(=O)CC2Nc3cc(C)c(C)cc3NC2=O)s1 (stereo unspecified)	5.8	0.7	-32.1	0.2	0.0	1.5
COCCn1c(C)cc(C(=O)CSc2nnc(-c3cccnc3)n2-c2ccccc2F)c1C	13.2	124.5*	-59.6	129.7	0.7	0.2
O=C1NC(=S)N/C1=C/c1cccn1-c1ccc([N+](=O)[O-])cc1	13.8	6.9*	-6.5	83.5*	23.4	0.4
Cc1ccc(CN(Cc2cc3cc4c(cc3[nH]c2=O)OCCO4)Cc2nnnn2Cc2ccco2)cc1	30.1*	52.6	-12.6	36.9	-17.1	-0.4
CCCN(CCC)C(=S)NC(=O)c1ccc(-c2ccccc2)cc1	0.9	5.5	38.8*	18.1	-0.2	-1.5
COc1ccc(CNC(=O)CSc2nnc(NC(=O)c3ccccc3F)s2)cc1	5.3	2.5	1.7	2.6	·	·
c1csc(-c2nnsc2-c2nc3ccccc3[nH]2)c1	5.5	90.3*	-1.3	69.2*	1.1	0.0
CCn1c(C)c(C(C)=O)c(N2CCN(C(=O)c3ccco3)CC2)nc1=S	1.0	-0.7	26.1	1.8	71.5*	1.3
Cc1ccccc1N1CCN(C2CCCN(C(=O)CCC(F)(F)F)C2)CC1 (stereo unspecified)	-1.5	5.5	14.3	6.3	·	·
